NS1 function inh: blocks influenza NS1 protein function; Potency, µM (series often up to 46.1 µM), for inactives: at the top dose activity, positive = more growth; 270,000 tested, 0.4% active; AID 2326; calls by dose curve; note: actives are rising curves; nearly all actives have a fitted effect of over 50% in size
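S. cerevisiae expressing influenza A NS1, grown in glucose, washed, then diluted 1:100 into pH 6.0 -URA galactose medium with 23 nl compound. Growth recovery read as OD600; NS1-free strain serves as control.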
Sm TGR inh: inhibitors of Schistosoma mansoni thioredoxin glutathione reductase; Q962Y6; purified TGR, DTNB reduction, TNB absorbance 405 nm; Potency, µM (series often up to 114 µM), for inactives: top-dose activity change, negative = inhibition, hits mostly inhibitors; 360,000 tested, 3% active; note: % is set by controls: 0 for no effect and ±100 for the full control effect; nearly all actives have a fitted effect of over 60% in size
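TGR 20 nM + NADPH 100 uM (dispensed conc.), cpd preinc 15 min RT; start with NADPH (500 uM addition) then DTNB (15 mM addition). Kinetic TNB absorbance, 405 nm filter. Four-parameter Hill fit across titration.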
Pf growth 96h: P. falciparum growth inhibition at 96 hours; Potency, µM (highest dose often 28.7 µM), for inactives: at the top dose activity change, negative = inhibition, usual class: inhibitors; P. falciparum luciferase reporter growth, 96 h; 320,000 tested, 6.9% active; note: % is set by controls: 0 for no effect and ±100 for the full control effect
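Parasite growth measured via integrated firefly luciferase reporter in P. falciparum. Infected erythrocytes at 2% hematocrit, 0.05% parasitemia final were treated 96 hours at 37 C under 5% CO2, and luminescence was read.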
Pf growth 48h: P. falciparum growth inhibition at 48 hours (one generation); Potency, µM (titrated, usually from 28.7 µM), inactives show at the highest dose activity change, negative = inhibition, actives largely listed as inhibitors; 310,000 tested, 5.9% active; P. falciparum luciferase growth in erythrocytes, 48 h; note: % is set by controls: 0 for no effect and ±100 for the full control effect
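Erythrocytes infected with P. falciparum carrying an integrated firefly luciferase reporter (2% hematocrit, 0.1% parasitemia final) were exposed to compounds in RPMI 1640 with 0.5% Albumax at 37 C, 5% CO2. Growth inhibition was scored as reduced luminescence.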
AMA1-RON2 inh: disrupts binding of P. falciparum AMA1 to RON2; 360,000 tested, 0.2% active; AlphaScreen AMA1-biotinylated RON2 peptide binding; Potency, µM (titrated, usually from 58.2 µM), for the others: at the top dose activity change, negative = inhibition, most hits filed as inhibitors;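 note: 0% = vehicle wells and -100% = peptide control; nearly all actives have a fitted effect of over 45% in size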
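AMA1 (3D7) with his tag at 25 nM final met compounds first, then biotinylated RON2 peptide at 25 nM; detection used donor plus acceptor beads, 10 µg/mL apiece, read by AlphaScreen after 30 min at room temperature.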
* marks the source's active call; other numbers are inactive results; u = inconclusive; x = not tested or not shown; [ ] = another dose, or the depositor's remark. Hits are enriched below; roughly 11% of the tested compounds scored in any of these assays. Unless noted, calls come from the whole dose curve; as a rule, active = well fitted curve in the direction sought with a large enough effect; inconclusive = small, poorly fitted or top-dose-only effect, or another doubt; inactive = no such curve, though single readings can be large; an effect the other way counts as inactive or inconclusive. Potency is the fitted concentration of half-maximal effect.

SMILES	NS1 function inh	Sm TGR inh	Pf growth 96h	Pf growth 48h	AMA1-RON2 inh
Cc1ccc(Cl)cc1NC(=S)N(Cc1ccco1)C(C)c1cccs1 (stereo unspecified)	x	-8.9%	u	14.7µM*	-1.1%
O=[N+]([O-])c1ccc(-c2nc(NCc3cccnc3)c3ccccc3n2)cc1	-0.4%	1.9%	14.7µM*	0.6%	2.4%
O=C1NC(=O)N(c2ccccc2F)C(=O)/C1=C/c1ccc(Sc2nc3ccccc3[nH]2)o1	-5.5%	7.08µM*	83.5%	0.1%	-21.6%
OC(CNC1Cc2ccccc2C1)c1ccccc1 (stereo unspecified)	0.6%	0.0%	13.1µM*	11.7µM*	-3.1%
COc1cc2c(cc1OC)[C@@H]1Cc3cc4c(cc3[C@H](C2)N1C)OCO4	-10.3%	-1.3%	u	-8.9%	-1.6%
O=c1cc(CNCCCO)c2ccccc2[nH]1	u	-5.7%	3.7µM*	-0.3%	-8.5%
COc1ccc(N2CC(C(=O)N3CCC(c4nc5ccccc5[nH]4)CC3)CC2=O)cc1 (stereo unspecified)	x	1.9%	u	u	-7.1%
COc1ccc2c(c1)c1ncn(Cc3ccco3)c(=O)c1n2C	-38.6%	39.8µM*	u	u	0.7%
CCOc1ccccc1NC(=O)CSc1nnc(CNC(=O)COc2ccc(Cl)cc2)o1	-14.2%	3.4%	10.4µM*	6.1%	-10.4%
O=C1C2C3CC(C(Br)C3Br)C2C(=O)N1c1ccccn1 (stereo unspecified)	-2.7%	6.9%	32.3%	u	-0.4%
CCOC(=O)c1c(NC(=O)C2C3C=CC(C3)C2C(=O)O)sc2c1CCC(C)C2 (stereo unspecified)	5.4%	-4.5%	u	-1.2%	-13.7%
COCCCN1C(=O)c2ccc(C(=O)Nc3ccccc3OC)cc2C1=O	-3.3%	9.6%	4.65µM*	21.4%	11.8%
COc1ccc(NC(=O)C(Cc2ccccc2)n2cccc2)c(OC)c1 (stereo unspecified)	-7.5%	-2.8%	u	u	-13.2%
O=C(Nc1oc2ccccc2c(=O)c1-c1ccc2c(c1)OCO2)c1ccco1	x	x	x	x	0.0%
O=C(Oc1ccc2c(=O)c(Oc3ccc4ccccc4c3)coc2c1)c1cncc(Br)c1	-3.8%	-3.0%	20.1%	12.4%	162.3%
O=C(Nc1cccc(S(=O)(=O)N2CCOCC2)c1)C1CCCN(C(=O)c2ccc(Cl)cc2)C1 (stereo unspecified)	-10.8%	3.9%	10.4µM*	u	-10.2%
Cc1cc(C)c(C(N)=O)c(SCC(=O)c2cc(C)n(-c3cc(C)on3)c2C)n1	x	x	x	x	-7.8%
COc1ccc(/C=C/C(=O)Nc2cccc(S(=O)(=O)NC3=NCCCCC3)c2)cc1	9.1%	-33.0%	90.0%	56.2%	-2.0%
CCCCCCCCOC(=O)c1c(CSC(=N)N)n(C)c2cc(Br)c(OC(C)=O)cc12	8.2%	-10.2%	10.4µM*	u	35.5%
Cc1ccc(OCc2nc(-c3cccnc3)no2)cc1C	-39.1%	-0.4%[57.1 µM]	0.415µM*	18.7%	10.3%
CSc1nnc(CNS(=O)(=O)c2ccc(F)cc2)n1C	4.7%	0.2%	u	0.8%	13.9%
S=C(Nc1ccccc1)Nc1cc(Cl)ccc1Oc1ccccc1	u	0.0%	10.7%	-12.3%	75.4%
COc1cc2c(ccc3cc(OC)c(OC)c(O)c32)cc1O	0.2%	44.7µM*	3.9%	u	u
COc1ccc(CCNC(=O)c2c(N)n(CCN3CCOCC3)c3nc4ccccc4nc23)cc1OC	-11.3%	0.0%	4.65µM*	9.28µM*	19.4%
COc1ccc2c(c1OC)CN1CCc3cc4c(cc3[C@@H]1[C@@H]2O)OCO4	12.9%	-3.2%	9.28µM*	u	-9.4%
SMILES	NS1 function inh	Sm TGR inh	Pf growth 96h	Pf growth 48h	AMA1-RON2 inh
CCOC(=O)c1ccccc1NC(=O)CN(c1cc(C(F)(F)F)ccc1Cl)S(C)(=O)=O	x	15.7%	x	x	x
COc1ccc(CCn2c(N)c(C(=O)NCc3ccco3)c3nc4ccccc4nc32)cc1	5.4%	0.0%	-21.3%	u	46.3%
CC[n+]1c(C)cc(C)n1-c1ccccc1	x	8.8%	8.28µM*	u	0.0%
COc1ccc(-n2c(N)c(C(=O)NCc3ccco3)c3nc4ccccc4nc32)c(OC)c1	u	25.1µM*	u	u	45.3%
Cc1ccc([C@H]2C[C@H](n3cc(-c4ccc(F)cc4)nn3)[C@@H](O)CN2C(=O)C2CCCCC2)cc1	x	x	x	x	11.4%
O=C(Cc1ccccc1F)N1CCN(CC(=O)N2CCCC2)CC1	x	x	x	x	-3.4%
O=C(Cc1cccc(C(F)(F)F)c1)N1CCN(CC(=O)N2CCCC2)CC1	x	-9.6%	u	13.1µM*	13.2%
Oc1ccccc1-c1nc(NCc2cccnc2)c2ccccc2n1	-0.6%	-5.9%	u	14.7µM*	15.3%
CCC1(CC)NC(=O)N(CC(=O)Nc2ccc(OCc3ccccc3)cc2)C1=O	x	x	x	x	5.4%
Cc1cccc(NC(=O)CN2C(=O)C3(SCC(=O)N3c3ccccc3)c3ccccc32)c1 (stereo unspecified)	x	-1.5%	x	x	x
COc1ccccc1Nc1cc(C(=O)NCCCN2CCOCC2)c2ccccc2n1	-15.2%	7.6%	0.928µM*	x	-5.0%
CCN(CC)CCN1c2ccccc2Sc2ccc3ccccc3c21	-2.8%	-7.2%	u	8.28µM*	-2.2%
COC(=O)Cc1c(C)nc2nc(NCc3ccc(Br)cc3)[nH]n2c1=O	x	2.1%	x	x	x
Cn1c(=O)c2c(nc(SCC(=O)Nc3ccccc3F)n2Cc2ccccc2F)n(C)c1=O	x	3.8%	x	x	x
CC(NC(=O)C1CCCN(C(=O)c2ccc(Cl)cc2)C1)c1cccc(C(F)(F)F)c1 (stereo unspecified)	x	-24.9%	u	13.1µM*	0.0%
Cn1c(=O)c(C(=O)CCl)c(N)n(CC2CC2)c1=O	19.5%	14.1µM*	u	-5.3%	0.2%
O=C(NCc1ccccc1F)c1cc(=O)[nH]c2ccccc12	-9.9%	-8.9%	-3.9%	7.6%	3.0%
Cc1ccc(NC(=O)CSc2nc(C)cc(C)c2C(=O)Nc2cccc(C)c2)cc1	x	1.3%	x	x	x
COc1ccc2c(c1)C(C1=C(O)CC(C)(C)CC1=O)C1=C(CC(C)(C)CC1=O)O2 (stereo unspecified)	-5.3%	-25.5%	-24.6%	x	-3.8%
CN(C)S(=O)(=O)c1ccc(NC(=O)C2CCCN(C(=O)c3ccc(Cl)cc3)C2)cc1 (stereo unspecified)	-16.1%	4.1%	u	-2.1%	-10.7%
COc1ccc(C2CC(=O)OC3=C2C(=O)CC(C)(C)C3)c(OC)c1 (stereo unspecified)	x	-1.3%	u	10.4µM*	-1.9%
Nc1nc(SCC(=O)Nc2ccc([N+](=O)[O-])cc2)n[nH]1	2.9%	x	-6.9%	11.4%	1.8%
CN(C)N1C(=O)/C(=C/c2ccco2)SC1=Nc1ccccc1	x	x	x	x	-22.0%
CCCCCCn1c(N)c(C(=O)NCCN2CCOCC2)c2nc3ccccc3nc21	-49.3%	u	u	9.28µM*	17.9%
CCCCCCCn1c(=N)n(CC(=O)c2ccco2)c2ccccc21	-1.3%	-17.2%	11.7µM*	x	-4.7%
CC(C)Cn1c(N)c(C(=O)CSc2nnc(C3CC3)n2C2CC2)c(=O)n(C)c1=O	x	-3.0%	8.28µM*	u	-9.6%
COc1cc2c(C(=O)N3CCOCC3)c(CSc3ccccc3)n(C)c2cc1Br	x	4.2%	u	-15.5%	18.8%

Screening results deposited in PubChem by National Center for Advancing Translational Sciences (NCATS).
